Measured values published in PubChem BioAssay (NCI).
Several values for one entry are separate records, joined by “and”; a condition that tells them apart may be missing. Identical values can stand only once. This is part of a sample that, as a whole, favours compounds with a hit. Of some 83,000 tested, about 20% had one in any assay.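 Cell lines were cultured in 96-well plates, exposed to a single compound concentration, and assessed for percent growth 48 hours later.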 Activity calls are given as the source filed them. The calls were made as follows: active = growth percent below 10; inactive = the rest.

The compounds below were run on UACC-257 melanoma (assay: NCI-60 one-dose screen, 48 h (100 = growth as untreated, 0 = no growth, -100 = all killed)). Details: 10 µM.
For `COc1ccc(C(C#N)=C2C=CC(=NO)C=C2)cc1`, the growth was 58.1% (inactive).
`CC1CCC2(C(=O)O)CCC3(C)C(=CCC4C5(C)CC(O)C(O)C(C)(CO)C5C(O)CC43C)C2C1C` (stereo not drawn) was tested, and the growth was 93.7% (inactive).
For `COc1ccc2c(c1)[nH]c1c(/C=C/c3ccccc3)nccc12`, the growth was 71.8% (inactive).
For `O=C(O)c1ccccc1.[Ag]`, the growth was 93.6% (inactive).
With `Cc1cc(O)c2c(c1O)C(=O)C13C(=C2O)C(=O)C2C(O)C1C1C(O)C3C(=O)C3=C(O)c4c(O)cc(C)c(O)c4C(=O)C321` (stereo not drawn) the growth was 8.71% (active).
With `S=C1SCN(CCc2ccccc2)CN1CCc1ccccc1` the growth was 71.6% (inactive).
In the case of `Cc1cc(C)c(N2C(=O)CC(Sc3ccccc3N)C2=O)c(C)c1` (stereo not drawn), the growth is reported as 60.4% (inactive).
For `COc1ccc2oc(-c3ccc(Cl)cc3)c(N3CCN(C)CC3)c2c1`, the growth was 22% (inactive).
In the case of `NCc1c(O)ccc2ccccc12`, the growth is reported as 95.6% (inactive).
With `O=C(NC(=S)Nc1ccccn1)c1ccccc1` the growth was 110% (inactive).
In the case of `CN(CC(=O)O)c1ccc(/C=C/c2ccnc3ccccc23)cc1`, the growth is reported as 86.9% (inactive).
In the case of `Cc1c(-c2ccccc2)[nH]c2ccccc12`, the growth is reported as 112% (inactive).
In the case of `S=P(N1CC1)(N1CC1)N1CC1`, the growth is reported as 107% (inactive) and 87.7% (inactive).
For `ClCCn1c(CCl)nc2ccc(Cl)cc21`, the growth was 70.3% (inactive).
In the case of `CN(C)c1ccc(/C=C/c2ccnc3ccccc23)cc1N`, the growth is reported as 58.7% (inactive).
For `COc1ccc(N)c2c1C(=O)c1ccccc1C2=O`, the growth was 106% (inactive).
With `CC[C@@]1(OC(=O)CN(C)C)C(=O)OCc2c1cc1n(c2=O)Cc2cc3c(N)cccc3nc2-1` the growth was -35.4% (active).
`Cc1cc(N=C2C=CC(=[N+](C)C)C=C2)c(N)cc1N` was tested, and the growth was 103% (inactive).
For `CC(=O)O[C@H]1C(=O)[C@@]2(C)[C@H]([C@H](OC(=O)c3ccccc3)[C@]3(O)C[C@H](OC(=O)[C@H](O)[C@@H](NC(=O)c4ccccc4)c4ccccc4)C(C)=C1C3(C)C)[C@]1(OC(C)=O)CO[C@@H]1C[C@@H]2O`, the growth was 26.9% (inactive) and 65% (inactive).
In the case of `O=C1C(Cl)=C(Cl)C(Cl)(Cl)C(Cl)C1(Cl)Cl` (stereo not drawn), the growth is reported as 110% (inactive).

What follows are compounds tested on M14 melanoma in the same assay as above. Details: 10 µM unless noted.
`COc1ccc(C(C#N)=C2C=CC(=NO)C=C2)cc1` was tested, and the growth was 79.1% (inactive).
With `CC1CCC2(C(=O)O)CCC3(C)C(=CCC4C5(C)CC(O)C(O)C(C)(CO)C5C(O)CC43C)C2C1C` (stereo not drawn) the growth was 53.9% (inactive).
With `COc1ccc2c(c1)[nH]c1c(/C=C/c3ccccc3)nccc12` the growth was 71.4% (inactive).
`O=C(O)c1ccccc1.[Ag]` was tested, and the growth was 96.4% (inactive).
With `S=C1SCN(CCc2ccccc2)CN1CCc1ccccc1` the growth was 120% (inactive).
In the case of `Cc1cc(C)c(N2C(=O)CC(Sc3ccccc3N)C2=O)c(C)c1` (stereo not drawn), the growth is reported as 60.3% (inactive).
With `COc1ccc2oc(-c3ccc(Cl)cc3)c(N3CCN(C)CC3)c2c1` the growth was -66% (active).
With `NCc1c(O)ccc2ccccc12` the growth was 90.8% (inactive).
`O=C(NC(=S)Nc1ccccn1)c1ccccc1` was tested, and the growth was 91.9% (inactive).
In the case of `CN(CC(=O)O)c1ccc(/C=C/c2ccnc3ccccc23)cc1`, the growth is reported as 90.3% (inactive).
With `Cc1c(-c2ccccc2)[nH]c2ccccc12` the growth was 143% (inactive).
`S=P(N1CC1)(N1CC1)N1CC1` was tested, and the growth was 96.2% (inactive) and 60.4% (inactive).
For `ClCCn1c(CCl)nc2ccc(Cl)cc21`, the growth was -83.3% (active).
For `CN(C)c1ccc(/C=C/c2ccnc3ccccc23)cc1N`, the growth was 73.9% (inactive).
With `COc1ccc(N)c2c1C(=O)c1ccccc1C2=O` the growth was 117% (inactive).
With `CC[C@@]1(OC(=O)CN(C)C)C(=O)OCc2c1cc1n(c2=O)Cc2cc3c(N)cccc3nc2-1` the growth was -40.1% (active).
With `Cc1cc(N=C2C=CC(=[N+](C)C)C=C2)c(N)cc1N` the growth was 107% (inactive).
In the case of `O=C1C(Cl)=C(Cl)C(Cl)(Cl)C(Cl)C1(Cl)Cl` (stereo not drawn), the growth is reported as 103% (inactive).
